Source: PubChem BioAssay
Sampled rows, rich in hits. Any-hit rate of the full collection: about 3.8%.
S2 tox: cell viability loss in ATXN counter-screen | Potency, µM (doses to about 56.7 µM), usual class: cytotoxic | actives 0.49% (n = 400,000) | AID 651635 | S2 cells (HEK-293 line with an ATXN2-luciferase reporter) viability, CellTiter-Fluor protease fluorescence, 24 h; further: nearly all actives have a fitted effect of over 40% in size
A549 tox: A549 cytotoxicity, counter-screen for Nrf2 inhibitors; actives 0.16% (n = 390,000); Potency, µM (titrated, usually from 46 µM), usual class: inhibitors; A549 ARE-Fluc cells, CellTiter-Fluor viability, 18-24 h
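A549 ARE-Fluc cells in 5% FBS OPTI-MEM, 5000 cells/well, rested 2 h then exposed to compounds in concentration-response for 18-24 h at 37 °C. Viability by CellTiter-Fluor fluorescence (Ex 405/Em 525) after 30 min; luciferase luminescence (BugLite, 15 min, RT) read afterwards.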
TGFb inhibitor: blocks TGF-b signaling. HepG2 CAGA-GFP TGF-b/SMAD3 reporter, GFP fluorescence, 18 h; TGF-beta stimulated, 500 pg/mL final. Potency, µM (highest dose often 46.1 µM), most hits filed as inhibitors. actives 1.2% (n = 410,000). AID 588855; further: nearly all actives have a fitted effect of over 65% in size
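Smad-responsive CAGA-GFP expression was quantified in HEPG2 cells exposed to compounds and 500 pg/mL final TGF-beta for 18 h at 37 degrees C; unstimulated wells defined full inhibition.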
Nrf2 inh: inhibitors of Nrf2 signaling. A549 ARE-Fluc reporter, luciferase luminescence, 18-24 h. Potency, µM (series often up to 46 µM), hits mostly inhibitors. actives 2.1% (n = 360,000). AID 504444; further: nearly all actives have a fitted effect of over 60% in size
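A549 ARE_Fluc cells, 5000/well, 5% FBS OPTI-MEM; compounds in dose-response, 18-24 h at 37 °C/5% CO2; CellTiter-Fluor viability read (Ex 405/Em 525), then BugLite luciferase luminescence = Nrf2 activity.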
HepG2 viability: kills HepG2 cells in TGF-b inhibitor counter-screen; HepG2 CAGA-GFP viability, ATP luminescence, 18 h; Potency, µM (series often up to 46.1 µM), most hits filed as cytotoxic; actives 0.76% (n = 410,000); AID 588856
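CellTiter-Glo luminescence gave cytotoxicity after 18 hours at 37 degrees C. The cells were HepG2 CAGA-GFP in 1% FBS DMEM, stimulated with 500 pg/mL TGF-beta after compound addition. %Activity was normalised to no-cell wells (complete cell-killing) and DMSO (no toxicity), and curves were fitted and classified.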
ATXN2 expr inh: ATXN2 expression inhibition | HEK-293 ATXN2-luciferase reporter, luminescence, 24 h | Potency, µM (titrated, usually from 57 µM), actives largely listed as inhibitors | actives 0.72% (n = 360,000) | AID 1745845; further: nearly all actives have a fitted effect of over 55% in size
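ATXN2-luciferase reporter cells (luciferase flanked by upstream and downstream ATXN2 gene portions) were treated 24 h at 37 °C with compounds at up to 57 uM. SteadyGlo luminescence gave expression; GF-AFC fluorescence gave viability.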
Each line names hits and unclear results; the compound was inactive in the other large screens. The call rests on the fitted dose curve; in most records, active means well fitted curve in the direction sought with a large enough effect; inconclusive means small, poorly fitted or top-dose-only effect, or another doubt; inactive means no such curve, though single readings can be large; an effect the other way counts as inactive or inconclusive.

O=C(Cc1ccccc1)NCC(=O)N/N=C/c1ccc([N+](=O)[O-])s1	S2 tox inconclusive, TGFb inhibitor inconclusive, Nrf2 inh inconclusive, HepG2 viability 16µM, ATXN2 expr inh inconclusive
COc1ccc(Cl)cc1N(CC(=O)Nc1ccccc1C(=O)N1CCOCC1)S(C)(=O)=O	S2 tox inconclusive
Cc1ccc(Oc2c(C(N)=O)cc([N+](=O)[O-])cc2[N+](=O)[O-])cc1	S2 tox inconclusive, A549 tox 4.1µM, TGFb inhibitor inconclusive, Nrf2 inh 5.8µM, ATXN2 expr inh inconclusive
COc1ccccc1CNC(=O)c1cccc(S(=O)(=O)N2CCN(c3ccc(F)cc3)CC2)c1	TGFb inhibitor inconclusive, Nrf2 inh inconclusive (no result: ATXN2 expr inh)
Cc1ccc(C(C)C)c(OCc2ccc(C(=O)N/N=C/c3ccc(O)c(O)c3)cc2)c1	TGFb inhibitor inconclusive, ATXN2 expr inh inconclusive
O=C(c1ccc2c(c1)N(Cc1ccccc1)C(=O)c1ccccc1S2(=O)=O)N1CCN(c2ccccc2)CC1	none (no result: S2 tox, TGFb inhibitor, ATXN2 expr inh)
COc1ccc(C(=O)Oc2ccc(=O)n(-c3ccccc3)n2)cc1	S2 tox inconclusive, Nrf2 inh 1.6µM (no result: A549 tox)
CCCC(=O)C1=C(c2ccc(C)cc2)N(C(=O)CCC)n2cnnc2S1	TGFb inhibitor inconclusive, HepG2 viability 20µM (no result: S2 tox, Nrf2 inh, ATXN2 expr inh)
CCN(CC)c1ccc2c(-c3ccc(S(=O)(=O)O)cc3S(=O)(=O)[O-])c3ccc(=[N+](CC)CC)cc-3oc2c1	S2 tox 12.6µM, A549 tox 11.6µM, Nrf2 inh inconclusive, ATXN2 expr inh inconclusive
O=C(c1ccc(Cl)s1)N1CCN(c2nc3ccccc3s2)CC1	Nrf2 inh 7.3µM, ATXN2 expr inh inconclusive
CCN(C(=O)CSc1ncnc2sc(C)c(C)c12)C1CCS(=O)(=O)C1 (stereo unspecified)	Nrf2 inh 13µM
O=C(O)/C=C/c1cccc(NS(=O)(=O)c2ccccc2)c1	none
CCC1(c2ccccc2)ON(c2c(Br)cccc2Br)C1=O (stereo unspecified)	S2 tox inconclusive, TGFb inhibitor inconclusive, ATXN2 expr inh 22µM
O=C(COc1ccc2ccccc2c1CN1CCOCC1)N1CCc2ccccc21	A549 tox inconclusive, TGFb inhibitor inconclusive, HepG2 viability 13µM
NC(=O)CC(NC(=O)Cc1ccc(Br)cc1)c1ccc(N2CCCCCCC2)c([N+](=O)[O-])c1 (stereo unspecified)	S2 tox inconclusive, TGFb inhibitor inconclusive
CC(C)c1nc2sc3c(c2c(=O)[nH]1)CC(C)(C)OC3	none
COc1ccc(-c2nc3c(c(=O)[nH]c(=O)n3Cc3ccccc3)n2CCO)cc1	none
NC(Cc1ccc(Cl)cc1)c1csc(Nc2ccc(C(=O)c3ccccc3)cc2)n1 (stereo unspecified)	TGFb inhibitor 11.2µM, HepG2 viability 10µM, ATXN2 expr inh inconclusive (no result: S2 tox, A549 tox, Nrf2 inh)
CN(C(=O)c1cccc(NC(=O)Cc2cccc(NC(=O)C3CCCN(C(=O)C4CCCC4)C3)c2)c1)C1CCC1 (stereo unspecified)	TGFb inhibitor inconclusive, Nrf2 inh inconclusive
O=C(Oc1ccc(N2C(=O)CCC2=O)cc1)c1ccccc1Cl	Nrf2 inh inconclusive
CCOC(=O)C(C(C)=O)c1c(Br)c(O)c(O)c2c(C(=O)c3ccc(C)cc3)coc12 (stereo unspecified)	S2 tox inconclusive, A549 tox 8.2µM, TGFb inhibitor 10µM, Nrf2 inh 7.3µM, ATXN2 expr inh 14µM
O=C(O)c1ccc(NC2=C/C(=N/S(=O)(=O)c3cccs3)c3ccccc3C2=O)cc1	TGFb inhibitor 14.1µM (no result: S2 tox, A549 tox, Nrf2 inh, ATXN2 expr inh)
O=C(Nc1ccc(SC(F)F)cc1)c1ccc2c(=O)n3c(nc2c1)CCC3	A549 tox inconclusive, Nrf2 inh 5.8µM
Cn1c(=O)c2[nH]c(CCCCc3nc4ccccc4[nH]3)nc2n(C)c1=O	none
O=C(CNc1ccc(F)cc1)N/N=C/c1c(O)ccc2ccccc12	S2 tox inconclusive, TGFb inhibitor inconclusive, ATXN2 expr inh 4.47µM
CC(C)(C)OC(=O)N(c1cccc2cccnc12)S(=O)(=O)c1ccccc1Br	TGFb inhibitor 4.5µM, Nrf2 inh inconclusive (no result: S2 tox, ATXN2 expr inh)
N=c1c2c(-c3ccccc3)c(-c3ccccc3)n(Cc3ccco3)c2ncn1CCO	S2 tox 14µM, A549 tox inconclusive, TGFb inhibitor inconclusive, Nrf2 inh inconclusive, ATXN2 expr inh inconclusive
NC(=O)c1ccc2c(=O)c(O)c(-c3cc(Cl)c(N)c(Cl)c3)[nH]c2c1	none
O=c1oc2ccccc2c(Nc2ccc(O)cc2)c1[N+](=O)[O-]	none
O=C(CSc1nnc(-c2cccc(Br)c2)o1)N1CCNC1=O	Nrf2 inh inconclusive (no result: S2 tox, ATXN2 expr inh)
O=C(c1ccccc1)N1CCc2cc(CNS(=O)(=O)c3ccc(Cl)s3)ccc21	none (no result: S2 tox, Nrf2 inh, ATXN2 expr inh)
CCCNC(=O)[C@H]1O[C@H]1C(=O)N[C@H](C(=O)N1CCC[C@@H]1C(=O)OC)C(C)CC (stereo partly specified)	ATXN2 expr inh 21.7µM (no result: S2 tox, A549 tox, TGFb inhibitor, Nrf2 inh, HepG2 viability)
CCCCOC(=O)Cn1nnc2sc(-c3ccccc3)cc2c1=O	none
CCOc1ccc(NC(=O)CSc2nccn2-c2cccc(C)c2C)cc1	ATXN2 expr inh inconclusive (no result: Nrf2 inh)
COc1ccc(CNC(=O)CN2C(=O)COc3ccc(S(=O)(=O)N4CCCCC4)cc32)cc1	none
CC(C)N(CC(=O)Nc1ccc(Cl)cc1C(F)(F)F)C(=O)CCl	S2 tox inconclusive, A549 tox inconclusive, TGFb inhibitor inconclusive, Nrf2 inh 13µM, ATXN2 expr inh 18.9µM
Cc1cc(-c2ccc(C(C)C)c(S(=O)(=O)N3CCOc4ccccc43)c2)on1	TGFb inhibitor inconclusive, Nrf2 inh 21µM
O=C(NC(=S)NCc1ccc(Cl)cc1Cl)c1ccco1	S2 tox inconclusive
O=c1c(O)c(-c2ccc(O)c(O)c2)oc2cc(O)ccc12	TGFb inhibitor inconclusive, Nrf2 inh 12µM (no result: S2 tox)
Nc1nc(Nc2ccccc2)nc(NCc2ccccc2)c1[N+](=O)[O-]	S2 tox inconclusive, A549 tox inconclusive, Nrf2 inh 23µM
CC(C)C1C(=O)N(Cc2cn(CCC3OCCO3)nn2)CCS(=O)(=O)N1Cc1ccc(-c2ccc(Cl)c(Cl)c2)cc1 (stereo unspecified)	S2 tox inconclusive, TGFb inhibitor inconclusive, ATXN2 expr inh inconclusive (no result: A549 tox, Nrf2 inh)
O=c1c(Cl)c(Cl)cnn1Cc1nnc(-c2ccccc2Br)o1	TGFb inhibitor 16µM, ATXN2 expr inh inconclusive (no result: S2 tox)
CCC(=O)OCC(=O)N=c1sccn1Cc1ccc(C)cc1	none
Cn1nnnc1SCCNCc1ccccc1OCc1ccc(Cl)cc1Cl	TGFb inhibitor inconclusive, Nrf2 inh 12µM (no result: S2 tox, ATXN2 expr inh)
CC(C)CCC(CCNCc1ccccn1)c1ccc(Cl)cc1 (stereo unspecified)	HepG2 viability 20µM
O=c1c2ccccc2sn1-c1ccc(Cl)cc1Cl	TGFb inhibitor inconclusive, ATXN2 expr inh inconclusive (no result: S2 tox, A549 tox, Nrf2 inh)
COc1cccc(CNS(=O)(=O)c2ccc3[nH]c4c(c3c2)CCCCC4)c1	S2 tox inconclusive, TGFb inhibitor inconclusive, Nrf2 inh inconclusive, HepG2 viability 22µM, ATXN2 expr inh inconclusive
Cc1nc2ccc(S(=O)(=O)Nc3cccc(-c4nc5cccnc5s4)c3C)cc2s1	Nrf2 inh 23µM
